8 compounds from PubChem BioAssay (Tox21) can be followed below.

The nature of test [1]: qHTS assay for small molecules that induce genotoxicity in human embryonic kidney cells expressing luciferase-tagged ATAD5 (AID 651632). Further: nearly all actives have a fitted effect of over 15% in size. Further: potency means the concentration at half of the fitted maximal effect. In outline:
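Quantitative HTS in HEK293T expressing luciferase-tagged ATAD5, whose levels rise upon DNA damage. Exposure ran 16 hr at 37C and 5% CO2, with luminescence read 30 min after Amplite addition at room temperature.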

The nature of test [2]: qHTS assay for small molecule agonists of the p53 signaling pathway - cell viability (AID 651633; calls by dose curve; further: nearly all actives have a fitted effect of over 30% in size; further: potency means the concentration at half of the fitted maximal effect). Put shortly: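 p53RE-bla cells were treated with compound for 16 hours at 37 C. Cytotoxicity was then measured as CellTiter-Glo luminescence after 30 min at room temperature.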
Test [3] can be described thus: qHTS assay for small molecules that induce genotoxicity in human embryonic kidney cells expressing luciferase-tagged ATAD5 - cell viability (AID 651634; calls by dose curve; further: nearly all actives have a fitted effect of over 25% in size). Put shortly: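 After 15.5 hr incubation with compound at 37C, 5% CO2, HEK293T ATAD5-luciferase cells received CellTiter-Fluor reagent; fluorescence intensity was quantified following 30 min at 37C.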
Test [4] can be described thus: qHTS assay for small molecule disruptors of the mitochondrial membrane potential (AID 720635). Further: potency means the concentration at half of the fitted maximal effect. Put shortly: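 HepG2 cells exposed to compound 1 hr at 37C, then Mito-MPS dye 30 min. Ratio read of aggregate (540/590 nm) versus monomer (490/535 nm) fluorescence.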
Test [5] is described as follows: qHTS assay to test for compound auto fluorescence at 590 nm (red) in HepG2 cells (AID 720674). Put shortly:
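Seeding: 2,000 HepG2 cells/well, MEM/10% FBS, overnight 37 C. Dosing: compound vs DMSO. Incubation: 1 hr, 37 C, 5% CO2. Read: fluorescence 540 ex/590 em, Rose Bengal sodium as red reference.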

Test [6] in a line: qHTS assay to test for compound auto fluorescence at 535 nm (green) in HepG2 cells (AID 720675).
The nature of test [7]: qHTS assay to test for compound auto fluorescence at 590 nm (red) in HEK293 cells (AID 720679). In outline:
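HEK293 cells (2,000/well, 10% dialyzed FBS) attached 4-5 hr, then dosed with compound or DMSO and incubated overnight at 37C, 5% CO2. Red fluorescence read at 540/590 nm, Rose Bengal sodium as reference fluorophore.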

Test [8] is described as follows: qHTS assay to test for compound auto fluorescence at 535 nm (green) in HEK293 cells (AID 720680).
The nature of test [9]: qHTS assay to test for compound auto fluorescence at 535 nm (green) in HEK293 cell free culture (AID 720682). In outline:
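Green-channel intensity (Ex/Em 485/535 nm) was recorded from compound-treated wells containing only DMEM with 10% FBS. Fluorescein provided the equivalency standard.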

The nature of test [10]: qHTS assay to test for compound auto fluorescence at 590 nm (red) in HEK293 cell free culture (AID 720683). In outline:
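Cell-free wells of DMEM with 10% FBS received compound, and intrinsic fluorescence was read at excitation/emission 540/590 nm. Values expressed as equivalence to Rose Bengal sodium.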

Test [11] in a line: qHTS assay to test for compound auto fluorescence at 590 nm (red) in HepG2 cell free culture (AID 720684). In outline: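 Auto fluorescence equivalency versus Rose Bengal sodium, red channel Ex/Em 540/590 nm; compounds in cell-free MEM/10% FBS; DMSO vehicle control.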
Test [12] can be described thus: qHTS assay to test for compound auto fluorescence at 535 nm (green) in HepG2 cell free culture (AID 720686).
Test [13] addresses Glucocorticoid receptor (Homo sapiens) (UniProt P04150). In words: qHTS assay to identify small molecule agonists of the glucocorticoid receptor (GR) signaling pathway (AID 720691; active means well fitted activation curve with a large enough effect in the signal ratio in the repeat runs, not every such curve was filed as active; the % refers to the signal ratio). Put shortly:
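Cells: GR-bla HeLa, endogenous GR with stably integrated GRE-beta-lactamase reporter. Treatment 18 h, 37 C, compounds delivered in DMSO. Detection via LiveBLAzer B/G FRET substrate, 2 h RT, fluorescence intensity.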

Test [14] in a line: qHTS assay for small molecule disruptors of the mitochondrial membrane potential - cell viability (AID 720634; calls by dose curve; further: nearly all actives have a fitted effect of over 20% in size; further: potency means the concentration at half of the fitted maximal effect). In outline: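 ATP-based luminescent viability readout (CellTiter-Glo, 30 min, room temperature) in HepG2 cells multiplexed with the m-MPI membrane potential dye; compound exposure lasted 1 hr at 37 C.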
The nature of test [15]: qHTS assay to test for compound auto fluorescence at 460 nm (blue) in HEK293 cells (AID 720678). In outline: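 HEK293 cells (2,000/well, medium with 10% dialyzed FBS) attached 4-5 hr, then exposed to compound overnight at 37C, 5% CO2. Blue fluorescence read at 405/460 nm, with triamterene as reference fluorophore.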
The nature of test [16]: qHTS assay to test for compound auto fluorescence at 460 nm (blue) in HEK293 cell free culture (AID 720681). In outline:
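Compounds were added to cell-free DMEM with 10% FBS and fluorescence read directly. The blue channel used 405 nm excitation and 460 nm emission, with triamterene as the reference fluorophore.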

The nature of test [17]: qHTS assay to test for compound auto fluorescence at 460 nm (blue) in HepG2 cell free culture (AID 720685). In outline: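 Cell-free plates of MEM plus 10% FBS received 23 nL compound or DMSO vehicle; blue-channel (405/460 nm) intensity scored against triamterene as reference fluorophore.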
Test [18] in a line: qHTS assay to test for compound auto fluorescence at 460 nm (blue) in HepG2 cells (AID 720687). In outline: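 HepG2 cells in MEM with 10% FBS, attached overnight at 37 C, were exposed to compound or DMSO for 1 hr at 37 C, 5% CO2. Blue fluorescence was read at 405/460 nm, with triamterene as reference fluorophore.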
Test [19] concerns the target Glucocorticoid receptor (Homo sapiens) (UniProt P04150). In words: qHTS assay to identify small molecule antagonists of the glucocorticoid receptor (GR) signaling pathway (AID 720692; active means well fitted inhibition curve with a large enough effect in the signal ratio in the repeat runs, not every such curve was filed as active; the % refers to the signal ratio). In outline:
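Quantitative HTS in antagonist format: HeLa cells expressing endogenous GR and a stably integrated GRE-bla reporter, stimulated with 5 nM dexamethasone (final) alongside test compounds for 18 h.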

Each structure is given as a SMILES string. Unmarked numbers belong to inactive results. Inconclusive results are not listed. Calls of active or inactive are those of the source. Unless noted, the call rests on the fitted dose curve; in most records, active means well fitted curve in the direction sought with a large enough effect in the repeat runs; inconclusive means weak or mixed curves; inactive means no such curve, though single readings can be large; an effect the other way counts as inactive or inconclusive.
On the % scale 0 is the no-effect control and ±100 the full control effect.

Glucocorticoid receptor (Homo sapiens), sequence (P04150 whole entry, looked up): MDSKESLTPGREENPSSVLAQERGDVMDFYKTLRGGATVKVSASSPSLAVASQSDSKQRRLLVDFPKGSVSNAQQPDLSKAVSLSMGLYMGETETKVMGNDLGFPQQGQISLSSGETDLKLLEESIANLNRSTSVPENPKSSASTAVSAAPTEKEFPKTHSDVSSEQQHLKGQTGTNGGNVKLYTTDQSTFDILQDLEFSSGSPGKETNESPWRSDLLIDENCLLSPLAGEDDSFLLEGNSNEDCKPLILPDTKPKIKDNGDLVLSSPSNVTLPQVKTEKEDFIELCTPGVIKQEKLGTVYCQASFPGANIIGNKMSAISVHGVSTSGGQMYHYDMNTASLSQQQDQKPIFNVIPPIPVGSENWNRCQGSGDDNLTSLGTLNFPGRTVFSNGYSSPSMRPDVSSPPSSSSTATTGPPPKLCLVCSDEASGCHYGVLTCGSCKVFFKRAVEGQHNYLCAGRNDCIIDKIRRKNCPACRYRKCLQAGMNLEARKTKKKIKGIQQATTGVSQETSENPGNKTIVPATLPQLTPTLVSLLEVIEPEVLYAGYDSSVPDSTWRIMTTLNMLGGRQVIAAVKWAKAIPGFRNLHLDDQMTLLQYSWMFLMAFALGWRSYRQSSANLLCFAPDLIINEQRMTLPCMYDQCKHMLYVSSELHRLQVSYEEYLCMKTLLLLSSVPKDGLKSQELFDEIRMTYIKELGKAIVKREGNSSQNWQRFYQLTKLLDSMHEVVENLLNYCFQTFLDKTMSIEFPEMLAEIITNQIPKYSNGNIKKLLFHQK

With `CCOC(=O)c1ccc(C#Cc2ccc3c(c2)C(C)(C)CCS3)nc1`, the Potency entry in [1], in test [2], in test [3] and in test [13] was “inactive” throughout. Besides, in test [4], the Potency is 29.8 µM (active). Also, the call in [5], in [6], in test [7], in [8], in test [9] and in test [10] was inactive. Moreover, the compound was called inactive in [11] and in [12].

For `O=c1cc(-c2ccccc2)oc2ccc3ccccc3c12`, the Potency is 0.077 µM (active) in test [1], 24.3 µM (active) in [14] and 8.63 µM (active) in [4]. For the same compound, the Potency entry in test [3], in test [15], in [16], in test [17] and in test [18] was “inactive” in each case. For the same compound, the compound was classed as inactive in [6], in [7], in test [8], in [9], in test [10] and in test [11]. The outcome in test [12] was inactive.

On to `COc1cc(C(=O)NC2CCN(C)CC2)ccc1Nc1ncc2c(n1)N(C1CCCC1)CC(F)(F)C(=O)N2C`, for which the Potency is 1.58 µM (active) in [1], 44.5 µM (active) in test [2] and 44.5 µM (active) in test [4]. Besides, the compound was called inactive in test [5], in [6], in test [7], in test [10], in test [11] and in test [12]. The Potency entry in test [15], in test [16], in test [17] and in test [18] was “inactive” in each case.

With `CC1(CN2CCC(n3c(=O)[nH]c4ccccc43)CC2)OCc2ccccc2-n2cccc21` (stereo unspecified), the Potency entry in test [1], in test [14], in test [15], in test [16], in [17] and in test [18] was “inactive” each time. The Potency result in test [13] was “inactive”. Besides, the Potency in test [2] and in [4] was 29.8 µM (active) each time. In addition, the call in test [5], in [6], in [7], in test [9], in test [10] and in test [11] was inactive. Also, the call in test [12] was inactive.

For `C=C1CCC2CC1C2(C)C` (stereo unspecified), the Potency entry in test [1], in test [2], in test [3], in test [15], in [16] and in test [17] was “inactive” throughout. Also, the Potency result in test [18] was “inactive”. The compound was called inactive in [5], in test [6], in [7], in test [8], in [9] and in test [10]. Besides, the compound was classed as inactive in test [11] and in test [12].

For the compound `NNC(=O)CP(=O)(c1ccccc1)c1ccccc1`, the Potency entry in [1], in [2], in test [14], in [15], in test [16] and in test [18] was “inactive” each time. The Potency result in test [13] and in [19] was “inactive” throughout. For the same compound, the outcome in test [6], in [7], in test [8], in [9], in test [10] and in test [11] was inactive. Also, the compound was classed as inactive in [12].

As for `CN1C(C(=O)Nc2ccccn2)=C(O)c2sccc2S1(=O)=O`, the Potency entry in test [1], in [2], in [14], in test [13] and in [19] was “inactive” throughout. In addition, the Potency in test [4] was 7.17 µM (active). Moreover, in [5], the fluorescence, relative to Rose Bengal is -0.263% [at 18.6 µM]. Also, the fluorescence, % of fluorescein control in test [6] was 0.0319% [at 18.6 µM]; in test [12] it was -0.0069% [at 18.6 µM]. For the same compound, the fluorescence, % of triamterene in test [15] was 0.367% [at 18.6 µM]. The fluorescence, % of fluorescent control in test [7] is 0.192% [at 18.6 µM]; in test [16] it was 2.91% [at 18.6 µM]; in test [10], 0.306% [at 18.6 µM]; in [17], 0.579% [at 18.6 µM]; in test [18] it was 0.333% [at 18.6 µM]. For the same compound, the fluorescence, % of fluorescein in test [8] was -0.0339% [at 18.6 µM]. Besides, the activity change in [9] is -0.011% [at 18.6 µM]. Moreover, in [11], the fluorescence, % of Rose Bengal is -0.0396% [at 18.6 µM].

Turning to `CCCCCCCC/C=C\CCCCCCCCO`, the Potency entry in test [1], in test [2], in test [14], in [4], in test [16] and in test [18] was “inactive” throughout. In addition, the Potency entry in [13] and in test [19] was “inactive” throughout. Also, the compound was classed as inactive in test [5], in [6], in test [7], in [8], in test [9] and in [10]. For the same compound, the call in test [11] and in test [12] was inactive.
